Hits are enriched below; roughly 6% of the tested compounds scored in any of these assays.
ERK AVP block: qHTS Assay for Inhibitors of the ERK Signaling Pathway using a Homogeneous Screening Assay | HEK293-V1b, vasopressin-stimulated pERK AlphaScreen | Potency, µM (titrated, usually from 57.5 µM), hits mostly inhibitors | 72,000 compounds, 0.99% hits | AID 995, 2007; further: nearly all actives have a fitted effect of over 55% in size
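Overnight-seeded V1b-HEK293 cells in 1% FBS got compound, then vasopressin (25 nM final, 5 min, 37C), then lysis buffer. AlphaScreen detection of phospho-ERK; activity normalized to basal and full-stimulation controls.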
HEK293 cAMP cs: qHTS Assay for Agonists of the Thyroid Stimulating Hormone Receptor: Activators of Intracellular cAMP Concentrations in Parental HEK 293; parental HEK293 CNG cAMP sensor, membrane potential fluorescence; Potency, µM (highest dose often 57.1 µM), most hits filed as activators; 73,000 compounds, 2.5% hits; further: nearly all actives have a fitted effect of over 55% in size
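Parental HEK 293 cells stably expressing a modified CNG channel (no TSHR) report cAMP rise as membrane depolarization. Membrane potential dye with 100 uM RO 20-1724 was loaded for 60 min at room temperature, then compound added for 30 min; fluorescence read at 590 nm.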
TSHR ag: qHTS Assay for Agonists of the Thyroid Stimulating Hormone Receptor | 73,000 compounds, 0.48% hits | Thyrotropin receptor (Homo sapiens), P16473 | AID 926, 2007 | Potency, µM (doses to about 57.1 µM), usual class: activators | HEK293-CNG-TSHR cells (CNG channel as cAMP sensor), membrane potential dye, cAMP; active means well fitted activation curve with a large enough effect in the main read-out, with a control signal flat, not every such curve was filed as active; inconclusive means small, poorly fitted or top-dose-only effect, or a change in a side signal; inactive means no such curve, though single readings can be large or run the other way; reference of the percent scale not stated here;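 further: the control signal comes from parental cells without the receptor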
Target sequence (P16473 whole entry, looked up): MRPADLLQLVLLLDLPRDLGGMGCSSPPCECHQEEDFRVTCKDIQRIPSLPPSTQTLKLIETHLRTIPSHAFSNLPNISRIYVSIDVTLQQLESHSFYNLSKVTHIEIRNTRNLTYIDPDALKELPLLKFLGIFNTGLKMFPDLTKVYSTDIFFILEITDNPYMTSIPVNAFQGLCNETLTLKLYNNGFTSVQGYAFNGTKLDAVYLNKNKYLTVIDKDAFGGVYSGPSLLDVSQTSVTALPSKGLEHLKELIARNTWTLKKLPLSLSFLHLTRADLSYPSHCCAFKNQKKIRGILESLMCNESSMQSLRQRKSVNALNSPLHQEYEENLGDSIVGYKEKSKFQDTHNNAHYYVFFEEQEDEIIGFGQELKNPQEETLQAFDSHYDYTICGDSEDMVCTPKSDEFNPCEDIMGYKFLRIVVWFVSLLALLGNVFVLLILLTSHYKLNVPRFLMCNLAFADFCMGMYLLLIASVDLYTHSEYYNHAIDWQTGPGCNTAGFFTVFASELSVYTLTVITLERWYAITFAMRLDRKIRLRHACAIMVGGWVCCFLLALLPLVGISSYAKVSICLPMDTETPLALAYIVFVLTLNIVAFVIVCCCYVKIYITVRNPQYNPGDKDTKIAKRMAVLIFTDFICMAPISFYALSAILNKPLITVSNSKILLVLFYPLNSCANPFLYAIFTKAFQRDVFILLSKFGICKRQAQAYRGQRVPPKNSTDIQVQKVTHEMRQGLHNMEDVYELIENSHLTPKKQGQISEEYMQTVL
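cAMP rise detected as CNG-channel membrane depolarization by fluorescent dye (emission 590 nm), 30 min after compound, following 60 min dye loading containing 100 uM RO 20-1724 at room temperature. Cells: TSHR/CNG HEK 293, with parental CNG HEK 293 as control.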
CRE-bla Fsk: Cell signaling CRE-BLA (Fsk stim); CHO CRE-bla reporter (cAMP response element driving beta-lactamase), forskolin EC10, beta-lactamase ratio; Potency, µM (series often up to 38.2 µM), most hits filed as activators; 71,000 compounds, 2.5% hits; active means well fitted activation curve with a large enough effect in the signal ratio, with a control signal flat, not every such curve was filed as active; inconclusive means small, poorly fitted or top-dose-only effect, or effect the other way, or a change in a side signal; the % refers to the signal ratio
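CRE-bla CHO reporter cells treated with compound titration plus EC10 NKH 477 (water-soluble forskolin), incubated 3 h at 37 °C; CCF4 loading 2 h at room temperature, 460/530 nm emission ratio read, AC50 values derived for positive or negative modulators.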
Numbers stand for hits; [ ] = dose if it differs, or a comment. Unless noted, the call rests on the fitted dose curve; in most records, active means well fitted curve in the direction sought with a large enough effect; inconclusive means small, poorly fitted or top-dose-only effect, or another doubt; inactive means no such curve, though single readings can be large; an effect the other way counts as inactive or inconclusive.

For O=C(c1csnn1)N1CCC2(CCCN(Cc3cc(C(F)(F)F)cc(C(F)(F)F)c3)C2)CC1 the results were ERK AVP block inactive, HEK293 cAMP cs inactive and CRE-bla Fsk inconclusive.
For Cc1ccccc1C(=O)NCc1ccncc1 the results were ERK AVP block 25µM, HEK293 cAMP cs inactive, TSHR ag inactive and CRE-bla Fsk inactive.
Cc1cc(C(=O)COc2cccc(-n3cnnn3)c2)c(C)n1-c1ccccc1 was read as ERK AVP block inactive, HEK293 cAMP cs 25µM, TSHR ag inconclusive and CRE-bla Fsk inactive.
Screening Cn1c(=O)c(-c2cc(F)cc(F)c2)nc2cnc(Oc3cccc(Cl)c3)nc21 returned ERK AVP block inconclusive, HEK293 cAMP cs inactive, TSHR ag inactive and CRE-bla Fsk 10µM.
Screening CCCCn1c(=O)[nH]c(=O)c2c1nc(CN1C(=O)c3ccccc3S1(=O)=O)n2CCC returned ERK AVP block inactive, HEK293 cAMP cs inactive, TSHR ag inactive and CRE-bla Fsk 10µM.
For CCCC/C=C/C(NC(=O)CCc1ccccc1)c1ccccc1 (centres undefined) the results were ERK AVP block inactive, HEK293 cAMP cs 10µM, TSHR ag inconclusive and CRE-bla Fsk inactive.
For CNc1oc(-c2ccco2)nc1C#N the results were ERK AVP block inactive, HEK293 cAMP cs inactive, TSHR ag inactive and CRE-bla Fsk inactive.
Screening Cc1nn(-c2ccccn2)c2nc(-c3cccs3)cc(C(=O)N3CCOCC3)c12 returned ERK AVP block inactive, HEK293 cAMP cs inactive, TSHR ag 3.2µM and CRE-bla Fsk 3.2µM.
`COC(=O)c1cccc(NC(=O)c2cc3sccc3n2C)c1` gave ERK AVP block inactive, HEK293 cAMP cs 13µM, TSHR ag inconclusive and CRE-bla Fsk inactive.
For CCn1c(C)nc2cc(S(=O)(=O)N3CCCCC3)ccc21 the results were ERK AVP block inactive, HEK293 cAMP cs inactive, TSHR ag inactive and CRE-bla Fsk inactive.
Cc1cc(N2CCN(C)CC2)nc2ccc(NC(=O)c3ccc4c(c3)OCO4)cc12 was read as ERK AVP block 12.6µM, HEK293 cAMP cs inactive, TSHR ag inactive[11.4 µM] and CRE-bla Fsk inactive.
For CCn1c(SCc2nnc(-c3ccccc3)o2)nc2c1c(=O)n(C)c(=O)n2C the results were ERK AVP block inactive, HEK293 cAMP cs inactive, TSHR ag inactive and CRE-bla Fsk inactive.
Cc1ccc(Cl)cc1N1CCN(S(=O)(=O)c2ccc3c(c2)OCCO3)CC1 was read as ERK AVP block inactive, HEK293 cAMP cs inactive, TSHR ag inactive and CRE-bla Fsk inactive.
Cc1cccc(-c2cc3nc4c(c(N5CCOCC5)n3n2)CCCC4)c1 was read as ERK AVP block inactive, HEK293 cAMP cs inconclusive, TSHR ag inconclusive and CRE-bla Fsk 2.5µM.
Screening Cc1nnc(SCCC(=O)Nc2nc(-c3ccccc3)ns2)s1 returned ERK AVP block 32µM, HEK293 cAMP cs inactive, TSHR ag inactive and CRE-bla Fsk inactive.
Screening Cc1c(C(=O)OCC2CCCO2)[nH]c2c1C(=O)CC(c1ccco1)C2 (centres undefined) returned ERK AVP block inactive, HEK293 cAMP cs inactive, TSHR ag inactive and CRE-bla Fsk inconclusive.
O=C(Nc1ccc([N+](=O)[O-])cc1Cl)c1cc(Cl)ccc1O was read as ERK AVP block inactive, HEK293 cAMP cs 0.5µM, TSHR ag inconclusive and CRE-bla Fsk inconclusive.
For Cc1ccc(-n2c(SCC(=O)Nc3ccc4c(c3)OCCO4)nnc2-c2ccco2)cc1 the results were ERK AVP block inactive, HEK293 cAMP cs inactive, TSHR ag 25µM and CRE-bla Fsk inconclusive.
N#Cc1nc(COc2ccc(F)cc2)oc1N1CCCC1 was read as ERK AVP block inactive, HEK293 cAMP cs inconclusive, TSHR ag inconclusive and CRE-bla Fsk inactive.
`Cc1ccc2nc(NC(=O)CN(C)S(=O)(=O)c3ccc(Br)s3)sc2c1` gave ERK AVP block 4µM, HEK293 cAMP cs inactive, TSHR ag inactive[11.4 µM] and CRE-bla Fsk inactive.
CCOc1ccc(OCCSc2nnnn2C2CCCCC2)cc1 was read as ERK AVP block inactive, HEK293 cAMP cs 20µM, TSHR ag inconclusive and CRE-bla Fsk inactive.
For Cc1nc2cnc(N3CCOCC3)nc2n(C[C@H]2CCCO2)c1=O the results were ERK AVP block inactive, HEK293 cAMP cs inactive, TSHR ag inactive and CRE-bla Fsk inconclusive.
`CC1(C)CC(=O)C2=C(C1)OC1=C(C(=O)CC(C)(C)C1)C2c1ccc(O)cc1O` gave ERK AVP block 10µM, HEK293 cAMP cs inactive[11.4 µM], TSHR ag inactive[11.4 µM] and CRE-bla Fsk inconclusive.
`c1ccc(-c2nnc(CSc3nc4ccccc4[nH]3)o2)cc1` gave ERK AVP block inactive, HEK293 cAMP cs inactive, TSHR ag inactive and CRE-bla Fsk inconclusive.
COc1cc(C(=O)O[C@@H]2CC(C)=CC[C@@]3(C)CC[C@](O)(C(C)C)[C@H]23)ccc1O was read as HEK293 cAMP cs inactive, TSHR ag inactive and CRE-bla Fsk inconclusive.
`Cc1nc(N2CCC(C(N)=O)CC2)c2nnn(Cc3ccccc3)c2n1` gave ERK AVP block inactive, HEK293 cAMP cs inactive, TSHR ag inactive and CRE-bla Fsk inactive.
`CN(Cc1ccccc1)c1ncnc2c1cnn2-c1ccccc1` gave ERK AVP block inconclusive, HEK293 cAMP cs inactive and CRE-bla Fsk 10µM.
For COc1ncc2nc(CCc3ccccc3)c(=O)n(CCc3ccccc3)c2n1 the results were ERK AVP block inactive, HEK293 cAMP cs inconclusive, TSHR ag inconclusive and CRE-bla Fsk inconclusive.
For CC1CCC(C(C)C)C(OC(=O)CSc2n[nH]c(=O)[nH]c2=O)C1 (centres undefined) the results were ERK AVP block inactive, HEK293 cAMP cs inactive, TSHR ag 20µM and CRE-bla Fsk inactive.
COc1ncc2nc(-c3cn(C)c4ccccc34)c(=O)n(-c3ccccc3)c2n1 was read as ERK AVP block inactive, HEK293 cAMP cs inconclusive, TSHR ag inconclusive and CRE-bla Fsk inconclusive.
For CCCC/C=C/C(NC(=O)c1ccc(C(F)(F)F)cc1)c1ccccc1 (centres undefined) the results were ERK AVP block inactive, HEK293 cAMP cs inconclusive, TSHR ag inconclusive and CRE-bla Fsk inconclusive.
`CO[C@H]1COC(=O)C/C=C\[C@H](C)[C@@H](OC)COC(=O)[C@@H](C)COC(=O)C/C=C\[C@@H]1C` gave ERK AVP block inactive[11.5 µM], HEK293 cAMP cs inactive[11.4 µM] and TSHR ag inactive[11.4 µM].
CC(C)[C@@H]1[C@H]2CC[C@H](C2)[C@H]1N was read as ERK AVP block inactive, HEK293 cAMP cs inactive, TSHR ag inactive and CRE-bla Fsk inactive.
COc1ccc(Cc2nc(-c3ccc(Br)o3)no2)cc1OC was read as ERK AVP block inactive, HEK293 cAMP cs inactive and CRE-bla Fsk inconclusive.

Screening data: PubChem BioAssay, National Center for Advancing Translational Sciences (NCATS)
